Experimental data as given in PubChem BioAssay (NCI).
About 79,000 compounds went through this panel and 15% of them were active in at least one assay; those are over-represented in the sample as a whole. No stated cut-off is given here; in the data, active means growth inhibition above about 70%; inactive means the rest.

What was measured:
[1] = NCI Yeast Anticancer Drug Screen. Data for the rad50 strain (AID 155);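 further: 0% = growth of vehicle-only cultures of the same strain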; details: S. cerevisiae rad50 strain growth inhibition; at 50.0 µM; stronger effect = higher value
In short: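 Genetically altered yeast (DNA repair pathway); compound treatment; growth inhibition vs vehicle ctrl.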

[2] = NCI Yeast Anticancer Drug Screen. Data for the mec2-1 strain (AID 157); details: S. cerevisiae mec2-1 strain, at 50.0 µM, stronger effect = higher value
In short: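 Compounds were applied to mec2-1 yeast cells. Their growth was then compared with that of vehicle-treated cultures to give growth inhibition.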

[3] = NCI Yeast Anticancer Drug Screen. Data for the sgs1 mgt1 strain (AID 161);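 further: 0% = growth of cultures given vehicle only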; details: S. cerevisiae sgs1 mgt1 strain, at 50.0 µM, stronger effect = higher value
In short: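 Compounds are added to genetically altered yeast, and growth is compared with cultures given vehicle alone to give percent inhibition.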

[4] = NCI Yeast Anticancer Drug Screen. Data for the cln2 rad14 strain (AID 165);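 further: 0% = growth equal to vehicle treated cultures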; details: S. cerevisiae cln2 rad14 strain, at 50.0 µM, stronger effect = higher value
In short: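 Strain: cln2 rad14 yeast, altered in cell cycle control and DNA damage repair. Read-out: growth inhibition vs vehicle.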

[5] = NCI Yeast Anticancer Drug Screen. Data for the bub3 strain (AID 167); details: S. cerevisiae bub3 mutant strain, at 50.0 µM, stronger effect = higher value
In short: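 Yeast carrying a defined mutation is treated with each compound, and growth is compared with that of vehicle-exposed cells to give inhibition.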

[6] = NCI Yeast Anticancer Drug Screen. Data for the mlh1 rad18 strain (AID 175); details: S. cerevisiae mlh1 rad18 strain growth inhibition; at 50.0 µM; stronger effect = higher value
In short: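 A repair-deficient yeast strain is exposed to test compound, and growth is scored relative to vehicle-treated controls.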

Measured: growth inhibition

COc1cc(C(=O)O)c(O)c(OC)c1OC
inactive: [1] 0.2% | [2] 0.9% | [3] -8.4% | [4] -36.1% | [5] -13% | [6] 3.4%

CCCc1cc(=O)n(CCCc2ccccc2)c(=O)[nH]1
inactive: [1] -3.85% | [2] 1.25% | [3] 13.4% | [4] -7.75% | [5] 15.2% | [6] 18.4%

CCOc1ccccc1/C=N/NS(=O)(=O)c1ccc([N+](=O)[O-])cc1
inactive: [1] -19.2% | [2] -23.1% | [3] 2.55% | [4] -18.6% | [5] 12.9% | [6] -14.2%

O=C(NC(=S)OC1CCCC1OC(=S)NC(=O)c1ccccc1)c1ccccc1 (stereo unspecified)
inactive: [1] -21.5% | [2] -12.6% | [3] -10.1% | [4] 14.5% | [5] -13.2% | [6] -33.7%

COc1ccc(S(=O)(=O)N/N=C/C(=O)OCOC(=O)C(C)(C)C)cc1
inactive: [1] 1.55% | [2] -11.8% | [3] -5.1% | [4] 8.55% | [5] -25.9% | [6] 19.1%

CC(=O)C1CCC(C)(O)CC1=O (stereo unspecified)
inactive: [1] -0.6% | [2] -18% | [3] -14.5% | [4] -9.35% | [5] -8.4% | [6] -3.65%

OCc1ccccc1O
inactive: [1] -1.7% | [2] 6.25% | [3] -6.55% | [4] 25.8% | [5] -0.7% | [6] 11.2%

CN(C)c1nc(OC2C(C3COC(C)(C)O3)OC3OC(C)(C)OC32)nc(N(C)C)n1 (stereo unspecified)
inactive: [1] 36.9% | [2] -9.65% | [3] 9.65% | [4] 26% | [5] -4.35% | [6] 2.15%

COc1cccc(C2c3cc4c(cc3OC(Nc3ccccc3)C2C)OCO4)c1OC (stereo unspecified)
inactive: [1] -28.4% | [2] 6.25% | [3] -28.1% | [4] 3.35% | [5] -36.9% | [6] -21.4%

COC(=O)/C=C/C(=O)OC
inactive: [1] 9.75% | [2] 14.4% | [3] 19.4% | [4] 9.3% | [5] 9.45% | [6] 6.6%

COc1ccc(CCc2ccc(OC)c(OCc3ccccc3)c2)cc1COc1ccccc1
inactive: [1] 41.9% | [2] 0.45% | [3] 22.1% | [4] 3.85% | [5] -1.8% | [6] 5.95%
